Compound activity as filed in PubChem BioAssay.
This is one part of a sample in which hits are shown more often than they occur.
Pf Dd2 inh: Plasmodium falciparum Dd2 growth inhibition. AID 1347417. Potency, µM (titrated, usually from 28.9 µM), actives largely listed as inhibitors. P. falciparum Dd2 growth, SYBR Green, 72 h. 4.3% of 120,000 active; active = well fitted inhibition curve with a large enough effect; also: nearly all actives have a fitted effect of over 65% in size
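Readout: SYBR Green fluorescence, 485 nm excitation, 535 nm emission, after ~16 h lysis at 37C. Before that, Dd2-infected red cells (2.5% hematocrit) grew 72 h with compound, 29 uM top final concentration.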
Each line names hits and unclear results; the compound was inactive in the other large screens.

COc1ccc(Cl)cc1C(=O)N1C[C@@H](F)C[C@H]1C(=O)N1CCCCC1	none
Cc1cc2cc(-c3c(C)noc3C)nc(NCC3CC3)c2o1	none
FC(F)(F)Oc1cccc(CN2CCC[C@H]2c2nc(-c3ccc(N4CCOCC4)nc3)no2)c1	none
CC(C)(C)OC(=O)N1CCC(c2c(C(=O)NCCc3ccsc3)cnn2-c2ccccc2Cl)CC1	none
Cc1ccncc1NC(=O)CC1=C2CCCCC2N(C)C1=O (configuration not stated)	none
CNC(=O)[C@H]1C[C@H](Oc2ccccc2)CN1C(=O)CCc1ccc(OC)cc1	none
CCc1ccccc1NC(=O)c1sc2nc(C)cc(COC)c2c1N	none
CN(C)c1ccc(CN2CCC3(C2)C(=O)Nc2ccccc23)cc1 (configuration not stated)	none
CCNc1ncnc2c1CN(C1CCCNC1)C(=O)CN2C (configuration not stated)	none
COC1CCOC2(CCN(C(=O)COc3ccccc3)CC2)C1 (configuration not stated)	none
Cc1ccc(Cn2c(C3CCN(C(=O)c4cccc(C)c4)CC3)n[nH]c2=O)cc1	none
CC1CCN(S(=O)(=O)c2ccc3nc(-c4cccnc4)cc(C(=O)NCCCOC(C)C)c3c2)CC1	none
Cc1cccc(NC(=O)CSc2nc3c([nH]c4ccccc43)c(=O)n2C)c1C	none
CN1[C@@H](CCC(=O)Nc2ccccc2)CNC(=O)[C@@H]2[C@H]1CCN2CC(C)(C)C	none
Cc1ccc(C)c(N2CCN(C(=O)CCNS(=O)(=O)c3ccc4c(c3)CCN4C(=O)C3CC3)CC2)c1	none
COC(=O)[C@@H]1Cc2c([nH]c3ccccc23)[C@H]2C[C@H](NCc3cccs3)C[C@@H](c3ccccc3)N21	Pf Dd2 inh 7.9µM
Cc1cnc(C)c(-c2cc(O)c3c(c2)CN(C(=O)C2CCOC2)CCO3)n1 (configuration not stated)	none
Cc1ccc(/C=C/c2onc(C)c2S(=O)(=O)N2CCC(C(=O)Nc3ccc(Br)c(C)c3)CC2)cc1	none
COc1ccc(NC(=O)c2cc3c(N(C)Cc4ccccc4)nc(C)cn3n2)cc1OC	none
COc1cccc(Nc2sc(C(=O)c3ccc(F)cc3)c(N)c2C(=O)NCc2ccc(C)cc2)c1	Pf Dd2 inh 10µM
CCc1ccc(N2CC(c3noc(C4(c5ccccc5)CC4)n3)CC2=O)cc1 (configuration not stated)	none
CCCC1c2nccn2CCCN1C(=O)c1conc1C (configuration not stated)	none
Cc1nnc([C@H]2CCN(c3ccc(C#N)cn3)C2)o1	none
CCOc1ccc(C(=O)N2CCCN(c3cc(-c4ccc(Cl)cc4)[nH]n3)CC2)cc1OCC	Pf Dd2 inh 5µM
COc1cc(Cl)ccc1C(=O)NC1CCN(c2cc(C(F)(F)F)nc(C)n2)CC1	Pf Dd2 inh 5.01µM
CC(=O)c1cc(CN(CCc2ccccc2)CC2CCCN(C)C2)cs1 (configuration not stated)	Pf Dd2 inh 13µM
O=C(Nc1cccc(C(F)(F)F)c1)c1cnc2c(c1)N(C(=O)CCc1ccccc1)CCC2	none
CN1CC(=O)N(c2ccccc2)Cc2c(NCCOc3ccccc3)ncnc21	none
CCc1nc2c(c(-c3ccc(Cl)cc3)n1)CN(C(=O)C1CC1)CC2	none
COc1ccc(-c2noc(N3CCC(C(=O)Nc4cccc(C)c4C)CC3)n2)cc1	none
COCCN1C(=O)c2ccccc2C(C(=O)Nc2nc3ccccc3s2)C12CCCC2 (configuration not stated)	Pf Dd2 inh 6.3µM
CN(Cc1ccc(C(F)(F)F)cc1)C1CCc2ccccc21 (configuration not stated)	none
CCOC(=O)c1c(S(=O)(=O)N2CCCC(C(=O)Nc3cc(C)ccn3)C2)c(C)n(C)c1C (configuration not stated)	none
CCOc1ccc(-c2cc3nc(C4CCN(C(=O)OC(C)(C)C)CC4)c(C(=O)Nc4ccc(C)c(F)c4)cn3n2)cc1	Pf Dd2 inh 7.08µM
COCCO[C@H]1C(=O)N(C2CCN(C(=O)Nc3ccccc3F)CC2)[C@H]1c1ccncc1	none
O=C(C1CC(=O)N(C2CC2)C1)N1CCC(Oc2ccccc2Cl)CC1 (configuration not stated)	none
CCc1nc2c(c(-c3ccc(OC)cc3)n1)CCN(C(=O)c1ccccc1)CC2	none
COC(=O)[C@@H]1Cc2c([nH]c3ccccc23)[C@H]2C[C@@H](NCCNC(C)=O)C[C@@H](c3ccccc3)N21	none
CCn1c2ccccc2c2cc(CN3CCN(Cc4ccccc4F)CC3)ccc21	none
CC1CCC(NC(=O)CN2C(=O)NC3(CCC(C)CC3)C2=O)CC1 (configuration not stated)	none
O=C(c1n[nH]c2ccccc12)N1CCC(N2C(=O)C(OCC3CC3)C23CCCCC3)CC1 (configuration not stated)	Pf Dd2 inh 4.5µM
Cc1cc(S(=O)(=O)NCCc2noc(-c3ccccc3)n2)ccc1Cl	none
O=C1[C@H]2CCCN2C(=O)C2C[C@@H](NS(=O)(=O)c3cccs3)CCN12 (some centres not stated)	none
Cc1ccc(C2Cn3nnc(C(=O)N4CCC(C(=O)Nc5cccc(Cl)c5)CC4)c3CO2)cc1 (configuration not stated)	none
COc1ccc(CC(=O)N2CCC(Cc3nc(-c4ccccc4)no3)CC2)cc1Cl	none
COc1ccc(-c2c(C)c3ccc(O)c(CN4CCC(C)CC4)c3oc2=O)cc1OC	Pf Dd2 inh 10µM
